According to the supplement of paper PMC11732987, “Enantioselective OTUD7B fragment discovery through chemoproteomics screening and high-throughput optimisation” (Communications Chemistry, 2025):

What was measured:
Test in all cases: log2 ratio of Biotin-Ahx-Ub-VS probe labelling (compound/DMSO); higher = less target engagement, active = hit call of the paper (q ≤ 0.05, log2 ratio ≤ -1)
Conditions in all cases: treatment time: 3 h
[1] = compound: CN(Cc1cccc(Br)c1)C(=O)CCl
How it was run: (§1)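 HEK293T lysate (495 µg per sample, in Tris/CHAPS/IGEPAL buffer with protease inhibitors) was treated in triplicate with compound at 50 or 200 µM or with DMSO for 3 h. It was then treated with Biotin-Ahx-Ub-VS (0.5 µM final) for 1 h. Labelled DUBs were NeutrAvidin-enriched, digested with LysC and trypsin, and run by diaPASEF LC-MS/MS. Median-normalised label-free quantities gave average log2 ratios compound/DMSO by unpaired t-test, using proteins with ≥2 unique peptides.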

[2] = compound: CN(Cc1ccccc1)C(=O)CCl
How it was run: as §1

[3] = compound: COc1ccc(CN(C)C(=O)CCl)cc1
How it was run: as §1

[4] = compound: COc1cccc(CN(CCCc2ccccc2)C(=O)CCl)c1
How it was run: as §1

[5] = compound: ClCC(=O)N1CCc2cc(Cl)c(Cl)cc2C1
How it was run: as §1

[6] = compound: ClCC(=O)N1CCc2nc(ncc2C1)-c1ccccc1
How it was run: as §1

[7] = compound: ClCC(=O)N1CCc2nocc2C1
How it was run: as §1

[8] = compound: ClCC(=O)N1CCc2scc(Br)c2C1
How it was run: as §1

[9] = compound: ClCC(=O)NC(C1CCCC1)c1cccs1
How it was run: as §1

[10] = compound: ClCC(=O)NC1CCCc2ccccc12
How it was run: as §1

[11] = compound: ClCC(=O)NC1CCOc2ccc(Cl)cc12
How it was run: as §1

[12] = compound: ClCC(=O)NC1CCSc2ccccc12
How it was run: as §1

[13] = compound: ClCC(=O)N[C@H]1CCCc2ccccc12
How it was run: as §1

[14] = compound: Fc1ccc(N2CCN(c3nc4c(CN(C(CCl)=O)CC4)cn3)CC2)cc1.Cl.Cl
How it was run: as §1

Measured: log2 ratio of Biotin-Ahx-Ub-VS probe labelling

ALG13 (UniProt Q9NP73)
UniProt Q9NP73, sequence (Q9NP73 whole entry): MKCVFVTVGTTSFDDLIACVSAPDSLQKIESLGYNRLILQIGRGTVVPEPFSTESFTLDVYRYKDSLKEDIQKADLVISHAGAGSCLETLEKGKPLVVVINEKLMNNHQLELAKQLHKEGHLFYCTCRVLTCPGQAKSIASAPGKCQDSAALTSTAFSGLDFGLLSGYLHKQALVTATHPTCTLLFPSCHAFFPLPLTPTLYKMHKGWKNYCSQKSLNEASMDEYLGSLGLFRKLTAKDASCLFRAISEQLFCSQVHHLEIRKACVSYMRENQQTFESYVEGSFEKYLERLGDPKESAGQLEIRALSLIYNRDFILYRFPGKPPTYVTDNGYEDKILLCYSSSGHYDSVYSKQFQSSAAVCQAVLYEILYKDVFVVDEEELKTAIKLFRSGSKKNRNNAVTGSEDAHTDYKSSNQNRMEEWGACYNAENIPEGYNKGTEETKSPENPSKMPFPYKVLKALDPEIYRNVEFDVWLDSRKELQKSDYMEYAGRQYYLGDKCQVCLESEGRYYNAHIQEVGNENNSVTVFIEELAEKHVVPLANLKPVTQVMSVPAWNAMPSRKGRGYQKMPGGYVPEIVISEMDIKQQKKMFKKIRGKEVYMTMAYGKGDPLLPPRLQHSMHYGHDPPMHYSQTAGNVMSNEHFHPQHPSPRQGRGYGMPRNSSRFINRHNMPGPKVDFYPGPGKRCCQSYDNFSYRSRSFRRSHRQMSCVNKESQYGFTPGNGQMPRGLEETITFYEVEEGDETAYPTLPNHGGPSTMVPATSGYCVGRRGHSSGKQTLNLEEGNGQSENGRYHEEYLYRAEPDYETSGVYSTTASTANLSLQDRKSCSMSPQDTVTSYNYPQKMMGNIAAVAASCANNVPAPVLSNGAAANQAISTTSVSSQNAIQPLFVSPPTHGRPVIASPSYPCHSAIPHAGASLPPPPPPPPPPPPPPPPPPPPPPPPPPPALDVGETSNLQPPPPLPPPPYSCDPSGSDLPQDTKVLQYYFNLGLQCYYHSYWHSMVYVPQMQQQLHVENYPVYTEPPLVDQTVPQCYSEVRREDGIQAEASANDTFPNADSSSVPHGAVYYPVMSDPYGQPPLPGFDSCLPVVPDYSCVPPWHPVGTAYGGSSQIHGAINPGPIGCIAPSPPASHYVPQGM
inactive: [1]; compound concentration: 50uM 0.0661 | [1]; compound concentration: 200uM -0.148 | [2]; compound concentration: 50uM 0.171 | [2]; compound concentration: 200uM 0.0619 | [3]; compound concentration: 50uM 0.45 | [3]; compound concentration: 200uM 0.0354 | [4]; compound concentration: 50uM 0.162 | [4]; compound concentration: 200uM -0.285 | [5]; compound concentration: 50uM 0.247 | [5]; compound concentration: 200uM 0.454 | [6]; compound concentration: 50uM 0.157 | [6]; compound concentration: 200uM -0.117 | [7]; compound concentration: 50uM 0.493 | [7]; compound concentration: 200uM -0.0466 | [8]; compound concentration: 50uM 0.393 | [8]; compound concentration: 200uM 0.369 | [9]; compound concentration: 50uM -0.273 | [9]; compound concentration: 200uM 0.0789 | [10]; compound concentration: 50uM 0.298 | [10]; compound concentration: 200uM 0.114 | [11]; compound concentration: 50uM 0.599 | [11]; compound concentration: 200uM 0.0386 | [12]; compound concentration: 50uM 0.273 | [12]; compound concentration: 200uM -0.0598 | [13]; compound concentration: 50uM 0.244 | [13]; compound concentration: 200uM 0.344 | [14]; compound concentration: 50uM 0.0824 | [14]; compound concentration: 200uM 0.24

OTUD7B (UniProt Q6GQQ9)
UniProt Q6GQQ9, sequence (Q6GQQ9 whole entry): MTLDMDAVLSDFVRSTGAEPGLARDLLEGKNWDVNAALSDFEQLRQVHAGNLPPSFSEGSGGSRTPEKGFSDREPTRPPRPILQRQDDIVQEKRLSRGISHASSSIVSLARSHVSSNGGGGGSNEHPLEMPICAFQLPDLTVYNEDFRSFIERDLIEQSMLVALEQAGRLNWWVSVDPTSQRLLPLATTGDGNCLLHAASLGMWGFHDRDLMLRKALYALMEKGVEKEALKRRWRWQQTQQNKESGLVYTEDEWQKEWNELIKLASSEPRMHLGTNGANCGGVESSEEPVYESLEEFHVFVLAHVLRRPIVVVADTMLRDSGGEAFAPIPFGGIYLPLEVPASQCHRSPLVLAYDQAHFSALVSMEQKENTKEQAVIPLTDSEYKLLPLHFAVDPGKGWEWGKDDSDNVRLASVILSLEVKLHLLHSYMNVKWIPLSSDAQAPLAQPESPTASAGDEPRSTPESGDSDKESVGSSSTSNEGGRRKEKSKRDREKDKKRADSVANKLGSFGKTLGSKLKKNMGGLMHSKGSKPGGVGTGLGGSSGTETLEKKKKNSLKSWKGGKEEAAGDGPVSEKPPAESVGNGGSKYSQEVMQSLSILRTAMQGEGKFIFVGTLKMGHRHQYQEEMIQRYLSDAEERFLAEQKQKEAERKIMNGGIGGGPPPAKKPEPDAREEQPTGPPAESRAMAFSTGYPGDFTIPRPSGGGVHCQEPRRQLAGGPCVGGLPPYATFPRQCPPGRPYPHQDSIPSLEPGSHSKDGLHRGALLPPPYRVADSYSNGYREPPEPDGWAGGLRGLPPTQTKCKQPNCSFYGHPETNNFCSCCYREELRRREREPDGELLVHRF
active: [1]; compound concentration: 200uM -1.07 | [2]; compound concentration: 200uM -1.45 | [5]; compound concentration: 200uM -1.67 | [6]; compound concentration: 200uM -1.67 | [7]; compound concentration: 50uM -1.21 | [7]; compound concentration: 200uM -3.03 | [8]; compound concentration: 200uM -2.61 | [9]; compound concentration: 200uM -2.95 | [10]; compound concentration: 50uM -4.5 | [10]; compound concentration: 200uM -5.65 | [11]; compound concentration: 50uM -2.75 | [11]; compound concentration: 200uM -5.2 | [12]; compound concentration: 50uM -3.62 | [12]; compound concentration: 200uM -5.08 | [13]; compound concentration: 50uM -5.19 | [13]; compound concentration: 200uM -5.13 | [14]; compound concentration: 200uM -1.57
inactive: [1]; compound concentration: 50uM -0.428 | [2]; compound concentration: 50uM -0.664 | [3]; compound concentration: 50uM -0.435 | [3]; compound concentration: 200uM -0.811 | [4]; compound concentration: 50uM -0.145 | [4]; compound concentration: 200uM -0.385 | [5]; compound concentration: 50uM -0.244 | [6]; compound concentration: 50uM -0.213 | [8]; compound concentration: 50uM -0.654 | [9]; compound concentration: 50uM -0.987 | [14]; compound concentration: 50uM -0.187

UniProt P51784
UniProt P51784, sequence (P51784 whole entry): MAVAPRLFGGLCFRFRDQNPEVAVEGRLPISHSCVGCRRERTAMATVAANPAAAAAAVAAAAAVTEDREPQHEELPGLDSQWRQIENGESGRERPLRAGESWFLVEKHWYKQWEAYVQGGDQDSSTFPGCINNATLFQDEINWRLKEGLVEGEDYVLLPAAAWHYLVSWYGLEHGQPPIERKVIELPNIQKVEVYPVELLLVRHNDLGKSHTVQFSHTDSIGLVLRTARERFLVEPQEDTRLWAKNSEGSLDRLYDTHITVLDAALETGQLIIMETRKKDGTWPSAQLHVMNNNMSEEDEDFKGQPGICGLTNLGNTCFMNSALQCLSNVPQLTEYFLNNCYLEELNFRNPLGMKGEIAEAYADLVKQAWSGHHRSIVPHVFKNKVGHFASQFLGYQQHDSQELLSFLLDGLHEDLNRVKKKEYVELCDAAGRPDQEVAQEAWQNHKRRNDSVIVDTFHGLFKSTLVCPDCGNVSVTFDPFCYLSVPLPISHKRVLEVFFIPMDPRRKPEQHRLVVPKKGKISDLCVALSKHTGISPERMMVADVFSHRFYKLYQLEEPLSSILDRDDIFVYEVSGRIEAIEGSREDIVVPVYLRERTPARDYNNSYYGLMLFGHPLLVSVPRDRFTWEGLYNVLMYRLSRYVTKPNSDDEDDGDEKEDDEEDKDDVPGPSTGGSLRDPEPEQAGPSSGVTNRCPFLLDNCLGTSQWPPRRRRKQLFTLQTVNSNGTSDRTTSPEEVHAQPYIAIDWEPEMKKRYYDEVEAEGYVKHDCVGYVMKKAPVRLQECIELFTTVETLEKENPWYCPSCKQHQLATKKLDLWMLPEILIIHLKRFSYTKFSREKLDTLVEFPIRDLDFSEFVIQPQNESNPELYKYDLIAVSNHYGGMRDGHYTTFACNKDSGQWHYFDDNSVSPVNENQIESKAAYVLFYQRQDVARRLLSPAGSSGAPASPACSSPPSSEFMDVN
inactive: [1]; compound concentration: 50uM 0.019 | [1]; compound concentration: 200uM -0.0885 | [2]; compound concentration: 50uM -0.135 | [2]; compound concentration: 200uM -0.305 | [3]; compound concentration: 50uM -0.149 | [3]; compound concentration: 200uM -0.291 | [4]; compound concentration: 50uM -0.0998 | [4]; compound concentration: 200uM -0.339 | [5]; compound concentration: 50uM 0.125 | [5]; compound concentration: 200uM -0.807 | [6]; compound concentration: 50uM 0.0941 | [6]; compound concentration: 200uM -0.284 | [7]; compound concentration: 50uM -0.0884 | [7]; compound concentration: 200uM -0.403 | [8]; compound concentration: 50uM -0.0183 | [8]; compound concentration: 200uM -0.573 | [9]; compound concentration: 50uM 0.0513 | [9]; compound concentration: 200uM -0.0659 | [10]; compound concentration: 50uM 0.0554 | [10]; compound concentration: 200uM 0.032 | [11]; compound concentration: 50uM -0.0759 | [11]; compound concentration: 200uM -0.235 | [12]; compound concentration: 50uM 0.214 | [12]; compound concentration: 200uM -0.104 | [13]; compound concentration: 50uM 0.124 | [13]; compound concentration: 200uM -0.322 | [14]; compound concentration: 50uM 0.0256
active: [14]; compound concentration: 200uM -1.01

COPS5 (UniProt Q92905)
UniProt Q92905, sequence (Q92905 whole entry, looked up): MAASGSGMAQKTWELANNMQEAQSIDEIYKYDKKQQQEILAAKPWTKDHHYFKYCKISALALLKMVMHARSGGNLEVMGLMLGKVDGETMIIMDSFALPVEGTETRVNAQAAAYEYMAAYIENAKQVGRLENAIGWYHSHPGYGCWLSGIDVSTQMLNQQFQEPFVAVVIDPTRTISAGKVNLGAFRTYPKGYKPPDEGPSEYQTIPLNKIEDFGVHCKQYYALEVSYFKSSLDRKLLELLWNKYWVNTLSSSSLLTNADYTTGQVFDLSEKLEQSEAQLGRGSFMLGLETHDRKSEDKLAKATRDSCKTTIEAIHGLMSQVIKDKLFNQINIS
inactive: [1]; compound concentration: 50uM 0.118 | [1]; compound concentration: 200uM -0.11 | [2]; compound concentration: 50uM -0.103 | [2]; compound concentration: 200uM 0.0593 | [3]; compound concentration: 50uM 0.00458 | [3]; compound concentration: 200uM -0.13 | [4]; compound concentration: 50uM -0.0338 | [4]; compound concentration: 200uM -0.0977 | [5]; compound concentration: 50uM -0.307 | [5]; compound concentration: 200uM -0.222 | [6]; compound concentration: 50uM -0.406 | [6]; compound concentration: 200uM 0.395 | [7]; compound concentration: 50uM -0.35 | [7]; compound concentration: 200uM 0.152 | [8]; compound concentration: 50uM -0.23 | [8]; compound concentration: 200uM -0.704 | [9]; compound concentration: 50uM 0.21 | [9]; compound concentration: 200uM -0.0541 | [10]; compound concentration: 50uM -0.103 | [10]; compound concentration: 200uM 0.0648 | [11]; compound concentration: 50uM -0.403 | [11]; compound concentration: 200uM -0.0328 | [12]; compound concentration: 50uM -0.0481 | [12]; compound concentration: 200uM 0.169 | [13]; compound concentration: 50uM -0.289 | [13]; compound concentration: 200uM -0.229 | [14]; compound concentration: 50uM -0.304 | [14]; compound concentration: 200uM 0.0806

USP12 (UniProt O75317)
UniProt O75317, sequence (O75317 whole entry): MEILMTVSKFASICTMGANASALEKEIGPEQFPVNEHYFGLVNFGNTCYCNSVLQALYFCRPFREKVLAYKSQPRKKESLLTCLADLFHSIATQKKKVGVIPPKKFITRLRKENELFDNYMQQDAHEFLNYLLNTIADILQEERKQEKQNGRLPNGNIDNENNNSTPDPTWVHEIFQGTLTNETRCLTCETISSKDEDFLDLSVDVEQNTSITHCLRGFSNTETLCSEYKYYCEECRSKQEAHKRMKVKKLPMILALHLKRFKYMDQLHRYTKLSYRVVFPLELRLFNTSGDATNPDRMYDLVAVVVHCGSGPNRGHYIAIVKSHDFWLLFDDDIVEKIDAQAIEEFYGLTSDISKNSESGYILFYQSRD
inactive: [1]; compound concentration: 50uM -0.144 | [1]; compound concentration: 200uM -0.188 | [2]; compound concentration: 50uM -0.0519 | [2]; compound concentration: 200uM -0.89 | [3]; compound concentration: 50uM -0.0378 | [3]; compound concentration: 200uM -0.439 | [4]; compound concentration: 50uM -0.477 | [4]; compound concentration: 200uM -0.852 | [5]; compound concentration: 50uM -0.202 | [6]; compound concentration: 50uM 0.154 | [6]; compound concentration: 200uM -0.813 | [7]; compound concentration: 50uM -0.195 | [7]; compound concentration: 200uM -0.415 | [8]; compound concentration: 50uM 0.0837 | [8]; compound concentration: 200uM -0.475 | [9]; compound concentration: 50uM 0.0281 | [9]; compound concentration: 200uM -0.0926 | [10]; compound concentration: 50uM -0.289 | [10]; compound concentration: 200uM -0.199 | [11]; compound concentration: 50uM -0.354 | [11]; compound concentration: 200uM -0.202 | [12]; compound concentration: 50uM -0.191 | [12]; compound concentration: 200uM -0.363 | [13]; compound concentration: 50uM -0.253 | [13]; compound concentration: 200uM -0.148 | [14]; compound concentration: 50uM -0.289
active: [5]; compound concentration: 200uM -2.18 | [14]; compound concentration: 200uM -1.16

UniProt Q9UGI0
UniProt Q9UGI0, sequence (Q9UGI0 whole entry): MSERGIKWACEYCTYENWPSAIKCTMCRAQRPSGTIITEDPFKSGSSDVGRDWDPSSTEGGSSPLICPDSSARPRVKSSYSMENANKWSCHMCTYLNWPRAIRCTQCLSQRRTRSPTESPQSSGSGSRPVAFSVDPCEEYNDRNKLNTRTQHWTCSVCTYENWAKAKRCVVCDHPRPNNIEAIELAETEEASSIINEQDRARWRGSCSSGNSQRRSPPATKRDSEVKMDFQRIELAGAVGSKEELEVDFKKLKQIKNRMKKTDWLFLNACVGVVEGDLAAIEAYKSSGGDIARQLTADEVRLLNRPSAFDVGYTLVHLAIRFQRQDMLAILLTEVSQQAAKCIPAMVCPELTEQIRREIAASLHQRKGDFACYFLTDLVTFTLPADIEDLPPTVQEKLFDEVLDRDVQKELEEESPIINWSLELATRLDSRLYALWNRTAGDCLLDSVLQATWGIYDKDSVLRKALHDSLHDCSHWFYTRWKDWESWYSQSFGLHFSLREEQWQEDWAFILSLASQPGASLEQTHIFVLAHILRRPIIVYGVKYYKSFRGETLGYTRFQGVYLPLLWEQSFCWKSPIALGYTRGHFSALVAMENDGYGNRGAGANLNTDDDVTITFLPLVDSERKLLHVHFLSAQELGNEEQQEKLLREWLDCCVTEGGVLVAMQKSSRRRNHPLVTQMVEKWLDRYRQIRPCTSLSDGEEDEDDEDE
active: [7]; compound concentration: 200uM -1.16 | [8]; compound concentration: 200uM -1.14
inactive: [1]; compound concentration: 50uM -0.13 | [1]; compound concentration: 200uM -0.336 | [2]; compound concentration: 50uM -0.482 | [2]; compound concentration: 200uM -0.697 | [3]; compound concentration: 50uM -0.127 | [3]; compound concentration: 200uM -0.258 | [4]; compound concentration: 50uM -0.157 | [4]; compound concentration: 200uM -0.231 | [5]; compound concentration: 50uM 0.132 | [5]; compound concentration: 200uM -0.542 | [6]; compound concentration: 50uM 0.0381 | [6]; compound concentration: 200uM -0.223 | [7]; compound concentration: 50uM -0.539 | [8]; compound concentration: 50uM -0.277 | [9]; compound concentration: 50uM -0.0906 | [9]; compound concentration: 200uM 0.116 | [10]; compound concentration: 50uM -0.0757 | [10]; compound concentration: 200uM -0.346 | [11]; compound concentration: 50uM -0.41 | [11]; compound concentration: 200uM -0.0672 | [12]; compound concentration: 50uM -0.265 | [12]; compound concentration: 200uM -0.226 | [13]; compound concentration: 50uM -0.182 | [13]; compound concentration: 200uM -0.337 | [14]; compound concentration: 50uM -0.0659 | [14]; compound concentration: 200uM -0.664
